DAX1 inh-1 – DAX1 (NR0B1) inhibitors, primary screen, cell-based, HEK293, Gal4-DAX1, luciferase luminescence; AID 504766, 2011; 340,000 tested, 0.99% active; HEK293 Gal4-DAX1 luciferase reporter; Nuclear receptor subfamily 0 group B member 1 (Homo sapiens), P51843; inhibition, % at 6.75 µM;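 active = inhibition above the mean over all tested compounds plus 3 SD, cut at about 4.2% in these data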;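 also: 0% = DAX1-transfected cells with DMSO and 100% = empty-vector control cells with DMSO; inhibition shows as a rise in luminescence from relieved DAX1 repression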
Target sequence (P51843 207-470 limits assumed): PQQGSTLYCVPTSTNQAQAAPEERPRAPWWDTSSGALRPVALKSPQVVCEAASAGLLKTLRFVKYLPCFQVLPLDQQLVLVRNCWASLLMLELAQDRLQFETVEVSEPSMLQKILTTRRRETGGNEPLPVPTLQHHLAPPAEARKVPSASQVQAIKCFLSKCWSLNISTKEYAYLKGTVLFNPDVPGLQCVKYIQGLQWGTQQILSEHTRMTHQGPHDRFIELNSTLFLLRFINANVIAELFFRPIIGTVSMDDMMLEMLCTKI
hgDAF-12 ag – H. glycines DAF-12 receptor agonists, primary screen, cell-based, luminescence, HEK293, GAL4 fusion, UAS-luciferase; HEK293 GAL4-hgDAF12 UAS-luciferase reporter, agonist luminescence; normalized to butyrate control; activation, % at 6.8 µM; 370,000 tested, 1.8% active; AID 687014, 2013;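 active = activation above a cutoff set at the mean of all screened compounds plus 3 SD, cut at about 10% in these data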;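 also: 0% = DMSO wells and 100% = sodium butyrate wells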
DAX1 inh-2 – DAX1 (NR0B1) inhibitors on StAR promoter, primary screen, cell-based, luminescence, SF-1 (NR5A1), full-length DAX-1. HEK293T StAR-luciferase reporter, SF-1/DAX-1 repression relief. inhibition, % at 6.8 µM. 370,000 tested, 1.1% active. AID 652010, 2013;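 active = inhibition above the mean over all tested compounds plus 3 SD, cut at about 3.6% in these data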;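 also: 0% = DAX-1 cells with DMSO and 100% = cells lacking DAX-1 with DMSO; higher inhibition means more luminescence from relief of DAX-1 repression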
hcDAF-12 act – H. contortus DAF-12 nuclear receptor activators, primary screen, cell-based, luminescence, HEK293, lit1-tk-luc reporter; HEK293 hcDAF-12 lit1-tk-luc reporter; 0% DMSO, 100% Δ7-dafachronic acid; activation, % at 6.8 µM; 370,000 tested, 1.4% active;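 active = activation above the mean of all tested compounds plus 3 SD, cut at about 5.5% in these data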;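 also: 100% = response to 3 µM Δ7-dafachronic acid high control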
ssDAF12 agonist – S. stercoralis DAF-12 nuclear receptor activators, primary screen, cell-based, luminescence, HEK293, GRIP1 co-expression, lit1-tk-luc. Nuclear hormone receptor DAF-12 (Strongyloides stercoralis). HEK293 ssDAF-12/GRIP1 lit1-tk-luc reporter; % of 3 µM dafachronic acid response. activation, % at 6.8 µM. 370,000 tested, 1% active;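 active = activation above the mean over all tested compounds plus 3 SD, cut at about 0.9% in these data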;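 also: 0% = DMSO-only wells and 100% = 3 µM delta7-dafachronic acid wells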
SMARCA2 act – SMARCA2 (BRM) function activators, primary screen, cell-based, luminescence, high throughput. activation, % at 9.1 µM. AID 652017, 2013. 370,000 tested, 1% active. MG213 cells, MMTV-luciferase reporter, dexamethasone, overnight; in the data active = activation above about 7.8%;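 also: 0% = vehicle wells and 100% = reference activator wells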
SMARCA2 act conf – SMARCA2 (BRM) function activators, confirmation, cell-based, luminescence, triplicate. shares compounds with SMARCA2 act. AID 652260, 2013. 3,500 tested, 30% active. MG213 cells, MMTV-luciferase with dexamethasone, overnight; MG213 cells expressing E1A, Rb sequestered; DMSO wells 0%, reference activator 100%. activation, % at 9.1 µM;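 active = activation above its plate's cutoff, the mean activation of tested wells plus 3 SD, cut at about 7.9% in these data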
GAL4-VP16 Luc – GAL4-VP16 luciferase reporter activation, counter-screen for SMARCA2 (BRM) activator project, cell-based, pG5luc, luminescence, high throughput | 3,500 tested, 41% active | HEK293 GAL4-VP16 pG5luc reporter; scaled: DMSO wells 0%, SAHA wells 100% | shares compounds with SMARCA2 act | activation, % at 9.1 µM | AID 686939, 2013;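 active = activation above the solvent-only control well mean plus 3 SD, averaged across control plates, cut at about 5.2% in these data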
The depositor's hits bear a star; / = no result given. Sampled rows, rich in hits. Any-hit rate of the full collection: about 4.8%.

SMILES	DAX1 inh-1	hgDAF-12 ag	DAX1 inh-2	hcDAF-12 act	ssDAF12 agonist	SMARCA2 act	SMARCA2 act conf	GAL4-VP16 Luc
O=C(Nc1ccc2c(c1)OCCO2)c1cnc2ccccn2c1=O	1.7	9.7	3.0	1.4	-0.1	4.8	/	/
Nc1ccc(CNc2ncn[nH]2)cc1	-0.1	2.2	0.0	-0.8	-1.5	-2.9	/	/
COc1ccc(/C=C(/C(=O)c2cccs2)N2C=CC=CC2=C(C#N)C#N)cc1	-1.4	0.4	-0.9	1.6	-1.0	14.7*	-14.1	10.8*
O=C(NC(=S)NCc1nc2ccccc2[nH]1)c1ccc(F)cc1	0.1	10.5*	1.3	2.5	0.4	9.9*	6.7	3.6
Cc1nc(N(C)C)c2sc(=S)n(Cc3ccccc3)c2n1	1.4	-3.1	0.7	-1.1	-0.9	8.8*	3.5	0.4
Cc1ccc(C)n1-c1cccc(C(=O)Nc2ccccc2)c1	0.2	0.0	0.2	0.3	-1.5	-2.3	/	/
CCN(CC)CCNC(=O)c1cc2c(=O)n(C)c3ccccc3c2s1	1.1	5.7	1.6	6.3*	-0.3	14.0*	13.5*	2.1
CC(=O)C(Sc1nc(N(C)C)nc(N(C)C)n1)C(=O)Nc1ccccc1 (stereo unspecified)	0.5	-0.1	0.3	1.5	-0.7	-0.1	/	/
Oc1ccc(-c2nccc(-c3ccccn3)n2)cc1	1.8	8.1	1.1	1.0	-0.7	10.2*	7.6	8.1*
CC1(CCCN2C(=O)c3ccccc3C2=O)OCCO1	/	3.4	-0.3	-0.7	-0.4	10.4*	4.7	3.9
Cc1ccc(Cn2c(SCCN3CCCCC3)nc3c2c(=O)n(C)c(=O)n3C)cc1	0.3	0.7	-0.1	0.0	-1.3	1.1	/	/
CS(=O)(=O)Nc1nc2n(n1)C(c1ccccc1)C=C(c1ccc(Br)cc1)N2 (stereo unspecified)	-0.4	/	/	/	/	/	/	/
Cc1cc(N2CCOCC2)nc2ccc(NC(=O)CCC(=O)N3CCCCC3)cc12	1.1	4.7	1.6	0.7	-0.6	0.6	/	/
Cc1ccc(C(=O)Nc2ccc(O)c(C(=O)O)c2)o1	0.6	-0.7	0.0	-1.6	-1.2	9.3*	4.0	1.2
COc1ccc(-n2nc(C(=O)NCC(=O)NC3CCCCCC3)c3ccccc3c2=O)c(OC)c1	0.6	-0.8	0.1	-2.6	-0.8	-1.5	/	/
Cc1ccc(-n2nc3c(c2NC(=O)c2cccs2)CS(=O)(=O)C3)cc1	-0.1	-0.2	0.5	4.5	-1.2	14.1*	1.1	-0.1
O=C(Nc1ccc(N2CCN(C(=O)c3ccco3)CC2)cc1)c1ccccc1Br	0.1	-0.6	-0.8	-1.9	-1.2	-1.6	/	/
COc1ccc(-c2noc(CNC(=O)c3ccoc3C)n2)cc1	-0.7	-1.0	-0.5	1.3	-1.0	-1.4	/	/
COCCn1c(=S)[nH]c2cc(C(=O)NC3CCCCCC3)ccc2c1=O	0.5	-1.4	1.1	0.2	-1.3	-2.5	/	/
Cc1ccc2c(COC(=O)C3=COCCO3)cc(=O)oc2c1	-0.4	6.7	2.0	0.4	-0.5	8.5*	0.3	8.4*
Cc1c(C)c2ccc(OCC(=O)Nc3ccccn3)cc2oc1=O	4.1	3.0	3.5	0.8	0.1	11.9*	5.6	5.6*
O=C(O)c1[nH]c2ccc(Br)cc2c1CCN1C(=O)c2cccc([N+](=O)[O-])c2C1=O	1.1	1.0	0.4	-0.8	-0.9	-2.8	/	/
Cc1cccc(C(=O)NCCc2ccccc2)c1	2.6	12.9*	2.5	2.9	-0.2	10.7*	7.5	14.4*
CC(C)N(C(C)C)S(=O)(=O)c1ccc(NN)nc1	1.4	-1.0	0.3	0.4	0.2	0.2	/	/
CCC(=O)Nc1ccc(NC(=O)c2ccco2)c(OC)c1	1.9	4.5	0.8	-0.8	-0.9	2.0	/	/
SMILES	DAX1 inh-1	hgDAF-12 ag	DAX1 inh-2	hcDAF-12 act	ssDAF12 agonist	SMARCA2 act	SMARCA2 act conf	GAL4-VP16 Luc
Cc1ccc(-c2nc3ccccc3s2)cc1NC(=S)NC(=O)/C=C/c1ccco1	0.9	6.2	1.9	3.2	0.5	-0.8	/	/
CC1CCN(C(=O)CN(CCc2ccccc2)S(C)(=O)=O)CC1	0.3	-0.7	0.0	-1.2	-1.1	-1.9	/	/
O=C(Nc1ccc(Cl)cc1C(=O)Nc1ccccn1)c1ccco1	-1.2	-2.1	-0.5	-3.4	-1.4	-1.5	/	/
COc1cc(OC)c(OC)cc1CNCCNC(=O)c1ccco1	-1.0	-1.9	0.5	-1.3	-1.1	9.2*	-0.3	-0.6
COC(=O)c1sccc1NC(=O)CSc1ccccc1NC(=O)CNC(C)C	-1.6	1.0	-0.6	0.1	-0.6	-0.5	/	/
Oc1cccc(Oc2ncc(C(F)(F)F)cc2Cl)c1	-0.2	-1.6	0.8	-0.2	-1.6	-0.5	/	/
N/C(=N\OC(=O)CCCc1ccccc1)c1ccccn1	-0.1	4.2	0.5	0.0	-0.8	0.3	/	/
COc1cccc(Cn2nnc(C(=O)Nc3cc(Cl)ccc3OC)c2N)c1	-0.9	-2.4	0.2	-1.4	-0.7	-1.9	/	/
Nc1c(C(=O)NCC2CCCO2)sc2nc3c(c(-c4ccco4)c12)CC/C3=C\c1ccco1 (stereo unspecified)	0.4	0.8	0.3	-1.5	-1.7	1.6	/	/
COc1ccc(Br)cc1-c1noc(-c2ccccc2)n1	0.4	1.7	-0.4	1.1	-0.3	2.6	/	/
Cc1cc(F)ccc1-c1cc(C(=O)NCC2CCCCC2)[nH]n1	/	-3.9	0.5	-1.4	-1.2	8.6*	-1.1	0.4
C/C(=N\NC(=O)c1cccc(C)c1)c1cccc(NC(=O)c2ccco2)c1	2.3	8.4	-0.1	0.8	-0.8	10.6*	2.7	1.0
CS/C(=N\N(C)C(N)=O)c1ccccc1	1.5	-1.1	0.1	-1.8	-1.5	8.4*	0.8	-0.3

Screens (PubChem)
